Screens: PubChem, several laboratories
Hits are enriched below; roughly 3.7% of the tested compounds scored in any of these assays.
NALP3 yeast inh = blocks the NALP3 inflammasome reconstituted in yeast. Yeast reconstituted NLRP3/ASC/caspase-1, beta-gal luminescence, 24 h. inhibition, % at 10 µM. 330,000 tested, 0.39% active. AID 2825;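 active means inhibition of 50% or more; inactive means inhibition below 50%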;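 further: plate controls were induced DMSO wells for no effect and uninduced yeast grown without galactose for full effect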
tim10-1 inh = growth inhibitors of tim10-1 mutant yeast. S. cerevisiae tim10-1 ts strain growth, BacTiter-Glo, 24 h. inhibition, % at 20 µM. AID 463190. 330,000 tested, 2.2% active;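 active means inhibition of at least 40%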;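 further: mutant grown at 25 °C; 0% = DMSO wells with yeast and 100% = wells holding no yeast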
tim23-1 inh = inhibits growth of tim23-1 mutant yeast. inhibition, % at 20 µM. 330,000 tested, 1.3% active. S. cerevisiae tim23-1 growth, BacTiter-Glo luminescence, 24 h. AID 463212;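 active means growth inhibition of the mutant yeast at or above 50%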;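 further: temperature-sensitive mutant grown at 25 °C; plate controls were DMSO-treated mutant yeast for no effect and medium wells lacking yeast for full effect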
TIM10 inh = inhibits growth of TIM10 yeast strain. S. cerevisiae TIM10 strain growth, BacTiter-Glo luminescence, 24 h. inhibition, % at 10 µM. 330,000 tested, 1.4% active. AID 463195;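 active means inhibition of 40% or more at the single tested concentration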;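 further: wild-type TIM10 isogenic control strain grown at permissive 25 °C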
PfHsp90 yeast 2 = growth inhibition of yeast expressing Plasmodium Hsp90; inhibition, % at 9.4 µM; AID 504621; 310,000 tested, 0.32% active; S. cerevisiae expressing PfHsp90, BacTiter-Glo ATP, 48 h; yeast lacking PDR1 and PDR3 efflux regulators;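 active means every replicate shows inhibition above about 80%, whatever the replicate mean, limit read from the data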;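 further: 0% = DMSO neutral controls and 100% = 20 µM radicicol positive controls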
tim10-1 confirm = confirmation of tim10-1 mutant yeast growth inhibitors | shares compounds with tim10-1 inh | AID 463213 | 7,400 tested, 56% active | inhibition, % at 20 µM | S. cerevisiae tim10-1 ts strain growth, BacTiter-Glo, 24 h;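 active means inhibition of yeast growth at or above a set limit in either of two repeat tests at 20 µM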;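 further: tim10-1 mutant grown at permissive 25 °C to find synthetic lethal compounds; 0% = DMSO yeast wells and 100% = medium wells without yeast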
TIM10 conf = confirmation of TIM10 yeast growth inhibitors; inhibition, % at 10 µM; shares compounds with TIM10 inh; 4,600 tested, 63% active; S. cerevisiae tim10 strain growth, BacTiter-Glo luminescence, 24 h;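 active means inhibition of yeast growth at or above a set limit in either of two replicates at 10 µM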;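 further: this counterscreen used the strain with wild-type TIM10; 0% = yeast with DMSO and 100% = medium wells lacking yeast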
tim23-1 conf = confirmation of tim23-1 mutant yeast growth inhibitors | shares compounds with tim23-1 inh | S. cerevisiae tim23-1 growth, BacTiter-Glo luminescence, 24 h | inhibition, % at 20 µM | 4,400 tested, 83% active | AID 463218;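 active means inhibition above about 39% in either of two replicate wells at 20 µM, limit read from the data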;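 further: temperature-sensitive tim23-1 mutant grown at 25 °C; 0% = DMSO wells with yeast and 100% = medium wells without yeast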
* hit, by the source's call; / = not tested or not shown.

SMILES | NALP3 yeast inh | tim10-1 inh | tim23-1 inh | TIM10 inh | PfHsp90 yeast 2 | tim10-1 confirm | TIM10 conf | tim23-1 conf
CC(NCCC1(Cc2ccccc2Cl)CCOC(C)(C)C1)c1cccs1 (centres undefined) | -0.2 | 11.8 | 19.6 | 13.2 | -6.7 | / | / | /
CCCCCc1ccc(CC(=O)Nn2c(C)nc3ccccc3c2=O)cc1 | 33.4 | 59.9* | 52.3* | 7.4 | -7.2 | 48.2* | / | 69.3*
Cc1nnnn1/C(=C\c1ccccc1)C(=O)OCC(=O)Nc1ccc(Cl)cc1F | 36.1 | 43.8* | 79.6* | 96.4* | -110.5 | 22.0 | 74.9* | 40.4*
CC(C)c1ccc(S(=O)(=O)/N=C2\C=C(NS(=O)(=O)c3ccccc3)C(=O)c3ccccc32)cc1 | / | / | / | / | -64.7 | / | / | /
Cc1ccc(-n2nc3c(c2NC(=O)c2cc4ccccc4o2)CS(=O)(=O)C3)cc1 | 15.8 | 40.1* | 50.6* | 31.7 | -15.8 | 28.7 | / | 47.5*
Cc1c(Cc2ccccc2)c(NCCN(C)C)n2c(nc3ccccc32)c1C#N | 44.9 | 47.9* | 57.5* | 69.0* | 110.7* | 56.8* | 80.2* | 69.5*
Nc1nc(-c2ccc3c(c2)CCCC3)cs1 | 24.2 | 59.0* | 51.5* | 32.3 | 2.8 | 44.5* | / | 53.7*
Cc1cc(N)n2ncc(-c3cccc(Br)c3)c2n1 | -17.6 | 45.6* | 81.5* | 51.4* | -11.3 | 50.2* | 52.5* | 40.0*
Oc1ccc(-c2cn3c(n2)SCC3)cc1 | 12.5 | 0.1 | 3.1 | 1.9 | -35.4 | / | / | /
CCOc1ccccc1N1CCN(C(=O)Nc2ccc(Cl)c(Cl)c2)CC1 | 16.8 | 48.4* | 58.1* | 37.2 | / | 37.2* | / | 50.5*
Cc1ccc(C(=O)O/N=C(\N)Cc2cccs2)cc1[N+](=O)[O-] | 8.5 | 43.2* | 88.2* | 82.7* | -26.2 | 66.7* | 85.1* | 83.1*
CCOc1ccccc1C1NC(=O)CCC1[N+](=O)[O-] (centres undefined) | 12.5 | 4.0 | 2.5 | -0.6 | -2.5 | / | / | /
Cc1cc(C)c2sc(NC(=O)C3CC3)nc2c1 | 44.6 | 46.6* | 61.0* | 42.3* | 21.7 | 31.7* | 34.3* | 64.8*
N#C/C(=C\c1cccc(NC(=O)c2ccccc2Cl)c1)C(=O)NCCc1ccccc1 | 7.8 | 66.1* | 60.0* | 57.0* | -121.3 | 61.3* | 3.8 | 57.0*
O=C(N/N=C/c1cccc(Br)c1)c1ccc(Cn2cc(Br)cn2)o1 | 4.8 | 49.3* | 76.4* | 68.2* | -6.1 | 60.1* | 80.9* | 83.0*
Cc1cc(C)cc(NC(=S)Nc2ccc(Cl)c(Cl)c2)c1 | 24.8 | 61.5* | 79.5* | 43.0* | 11.0 | 55.8* | 37.4* | 74.8*
Cc1ccc(S(=O)(=O)/N=C(\Sc2ccccc2)c2ccccc2)cc1 | -8.7 | 51.4* | 52.3* | 29.3 | 20.0 | 33.4* | / | 61.9*
C=CCn1c(=O)n2ncnc2c2c3c(sc21)CCCC3 | / | / | / | / | -12.4 | / | / | /
Clc1ccc(-c2n[nH]c3c2CCC3)cc1Cl | 6.8 | 55.8* | 59.2* | 49.4* | 17.0 | 48.5* | 56.7* | 8.4
O=C(NCCc1nnc2ccc(SCC(=O)N3CCCC3)nn12)c1ccccc1 | 0.5 | -14.0 | -20.8 | -5.6 | 2.2 | / | / | /
COc1ccc(NC(=O)COC(=O)Cn2cnc3ccccc32)cc1 | -10.2 | 0.8 | 5.8 | 0.5 | 7.4 | / | / | /
COc1cc(C(=S)N2CCOCC2)cc(OC)c1OC(=O)c1ccccc1[N+](=O)[O-] | 20.8 | 22.3 | 21.6 | 12.3 | -0.8 | / | / | /
CCCCc1c(C)c(C#N)c2nc3ccccc3n2c1NCCN(C)C | 26.0 | 57.2* | 65.3* | 51.9* | 17.7 | 63.0* | 37.2* | 68.8*
CC1CC(C)CN(S(=O)(=O)c2ccc(C(=O)N(C)Cc3ccccc3)cc2)C1 (centres undefined) | 2.4 | 4.1 | 20.8 | 15.8 | 19.4 | / | / | /
O=CN(CCNc1ccccc1)c1ccccc1 | / | / | / | / | -0.5 | / | / | /
SMILES | NALP3 yeast inh | tim10-1 inh | tim23-1 inh | TIM10 inh | PfHsp90 yeast 2 | tim10-1 confirm | TIM10 conf | tim23-1 conf
O=c1c2[nH]c3ccccc3c2ncn1C1CCCCC1 | 37.0 | 5.6 | 19.9 | -5.0 | / | / | / | /
Cc1nc2c(ccc3nc(NC(=O)Cc4cccc5ccccc45)sc32)s1 | 14.8 | 55.4* | 59.7* | 39.9 | -2.2 | 36.8* | / | 64.3*
COC(=O)C1=C(C)N(Cc2ccco2)C(=O)/C1=C\c1ccc(N(C)C)cc1 | 4.5 | 11.1 | 3.5 | 8.8 | -2.7 | / | / | /
CCOC(=O)COc1ccc2nsnc2c1 | 14.4 | -14.4 | 8.8 | 18.3 | 16.0 | / | / | /
COc1cccc(Nc2ccc([N+](=O)[O-])c3nonc23)c1 | 17.1 | 57.2* | 70.2* | 29.8 | -15.0 | 22.1 | / | 78.5*
Cc1noc2ncnc(Sc3ccc(Br)cc3)c12 | 45.6 | 53.7* | 65.3* | 35.6 | -20.8 | 73.9* | / | 68.2*
CC(C)CNC(=O)CC(c1ccccc1)c1ccccc1 | 16.4 | 2.6 | 12.9 | -11.7 | 1.4 | / | / | /
CCC(C)n1c(/C=C/c2ccccc2)nc2ccccc21 (centres undefined) | 11.0 | 45.4* | 53.1* | 43.7* | -10.7 | 35.4* | 22.6 | 50.2*
Cc1cc(N/N=C/c2ccc(Cl)cc2)nc(NCc2ccccc2)n1 | 20.9 | 47.7* | 74.5* | 11.5 | 1.1 | 41.1* | / | 36.5
O=[N+]([O-])c1cc(S(=O)(=O)C(F)(F)F)ccc1Sc1nc2ccccc2[nH]1 | 23.9 | 60.5* | 67.6* | 58.1* | -16.0 | 47.8* | 51.0* | 58.7*
CN1C(=O)/C(=C\C(=O)c2cccs2)c2ccccc21 | 20.2 | 47.2* | 83.8* | 84.9* | 1.3 | 69.8* | 81.0* | -86.2
Cc1ccc(/C=C2/C(=O)ON=C2c2ccccc2)o1 | 11.7 | 51.6* | 74.4* | 19.4 | -10.1 | 40.0* | / | 75.6*
CCOC(OCC)c1cn(Cc2ccc3c(c2)C(=O)c2ccccc2C3=O)nn1 | 8.1 | 43.9* | 61.3* | 36.7 | / | 16.4 | / | 78.2*
CC(C(=O)NC(C)(C)C)N(C(=O)CS(=O)CC(=O)Nc1ccc(F)cc1)C1CCCC1 (centres undefined) | 18.9 | -17.2 | 1.6 | 9.0 | -20.7 | / | / | /
CCN1CCN(CCCNC(=O)C2CCCN(c3nc4c(C)cc(C)cc4s3)C2)CC1 (centres undefined) | 0.6 | 6.6 | -7.6 | 9.9 | 8.7 | / | / | /
COc1cc2c(cc1OC)CN(C(=O)/C=C/c1cccs1)CC2 | 13.8 | -10.8 | 1.2 | -8.8 | 4.8 | / | / | /
COc1ccc(C(=O)N/N=C\c2coc3ccc(C)cc3c2=O)cc1 | -6.9 | 20.2 | 43.3 | 27.7 | -8.8 | / | / | /
